Reference: PubChem BioAssay (NCI)
Where “and” joins values, the source holds several entries; their conditions need not be identical. Equal entries are not always repeated. About 83,000 compounds went through this panel and 20% of them were active in at least one assay; those are over-represented in the sample as a whole.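 Note: values are percent growth. 100 is the growth of untreated cells, values between 100 and 0 indicate rising inhibition; between -100 and 0 indicates cell death.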 Calls of active or inactive are those of the source. How the source made its calls: active means growth percent below 10; inactive means the rest.

What was measured:
Experiment in all cases: NCI-60 one-dose screen, 48 h (100 = growth as untreated, 0 = no growth, -100 = all killed)
Details in all cases: 10 µM
[1] = system: T-47D breast
[2] = system: BT-549 breast
[3] = system: MDA-MB-435 melanoma
[4] = system: SW-620 colon
[5] = system: MCF7 breast
[6] = system: HCT-116 colon
[7] = system: HCC-2998 colon
[8] = system: KM12 colon
[9] = system: MDA-MB-468 breast

Measured: growth

O=C(CSc1nnc(-c2c[nH]c3ccccc23)n1-c1ccccc1)Nc1ccc(C(=O)/C=C/c2ccc(Cl)cc2)cc1
inactive: [1] 40.3% | [2] 93.5% | [3] 64.1% | [4] 90.4% | [7] 78% | [8] 64.5%
active: [5] 6.09% | [6] -37.3%

O=C(c1ccc(Cl)cc1)C1[C@H](c2ccc(Br)cc2)[C@@H](c2ccccc2)NC12C(=O)Nc1ccc(Cl)cc12 (some centres not stated)
active: [1] 8.01% | [2] -57.1% | [3] -84.9% | [4] -76.4% | [5] -39.7% | [6] 5.1% | [7] -94.9% | [8] -26.6%

NS(=O)(=O)c1ccc(N=Nc2c(O)n(CC(=O)Nc3ccccc3Br)c3ccccc23)cc1
active: [2] 0.165%
inactive: [1] 38.1% | [3] 50.6% | [4] 44.4% | [5] 10.7% | [6] 21.4% | [7] 39.5% | [8] 36.7%

O=C1CCC(N2Cc3c(C#CCCCNC(=O)c4ccc(NC(=O)[C@@H]5NC6(CCCCC6)[C@@]6(C(=O)Nc7cc(Cl)ccc76)[C@H]5c5cccc(Cl)c5F)cc4)cccc3C2=O)C(=O)N1 (some centres not stated)
active: [5] 5.5%
inactive: [1] 38.4% | [2] 32.5% | [3] 61.6% | [4] 84.7% | [6] 12.6% | [7] 58.6% | [8] 49.2%

C/C(=N\NC(N)=S)c1ccc(Nc2nc(SC(C)C)nc(-c3ccccc3)c2C#N)cc1
inactive: [1] 57.3% | [2] 28.5% | [3] 82.6% | [4] 85.8% | [5] 64.2% | [6] 57.5% | [7] 59.2% | [8] 75.7%

CC(=O)NNc1ccc2nnc(-c3ccc(Br)cc3)n2n1
inactive: [1] 84.2% | [2] 90.2% | [3] 94.6% | [4] 102% | [5] 87.8% | [6] 101% | [7] 109% | [8] 105%

Cc1ccc(-c2nc(Nc3ccc(S(N)(=O)=O)cc3)c3ccccc3n2)cc1
active: [7] -9.82% | [8] 0.051%
inactive: [1] 40.5% | [2] 75.7% | [3] 57% | [4] 32.2% | [5] 26.7% | [6] 34.7% | [9] 44.2%

C=CC(=O)Nc1ccc(C(=O)/C=C/c2ccc(N(C)CCF)cc2)c(O)c1
active: [1] 5.88% | [2] -65% | [3] -46.7% | [4] 5.99% | [5] -19.5% | [6] -66.2% | [7] -78.4% | [8] -82.6% | [9] -73.6%

CN1CCO/C1=C(/NC(=O)c1ccc(Cl)cc1)[P+](c1ccccc1)(c1ccccc1)c1ccccc1
active: [9] -19.6%
inactive: [1] 66% | [2] 90.1% | [3] 66.7% | [4] 97.1% | [5] 62.9% | [6] 45.9% | [7] 89.1% | [8] 64.5%

COc1ccc(-c2nc(-c3ccccc3)c(-c3ccccc3)n2-c2ccc(S(=O)(=O)Nc3ncccn3)cc2)cc1OC
inactive: [1] 43.1% | [2] 68.3% | [3] 95.1% | [4] 98.1% | [5] 71.2% | [6] 67.4% | [7] 82.8% | [8] 78.3% | [9] 67.8%

O=c1cc(-c2ccccc2)oc2cc(OCCCNCc3ccccc3)cc(O)c12
inactive: [2] 46.8%
active: [1] -64.7% | [3] -44.2% | [4] -13.8% | [5] -30% | [6] -68.7% | [7] -95.8% | [8] -38.3% | [9] -59.5%

CN1C(=O)/C(=C/c2nccs2)SC1=S
inactive: [1] 45.9% | [2] 90.2% | [3] 83.9% | [4] 92.5% | [5] 38.2% | [6] 85.2% | [7] 113% | [8] 90.2% | [9] 65.3%

CC(C)Sc1nc(NC2CC2)c(C#N)c(-c2ccccc2)n1
inactive: [1] 92.7% | [2] 91.2% | [3] 98.6% | [4] 100% | [5] 88.1% | [6] 46.7% | [7] 97% | [8] 94.7% | [9] 80.4% and 99.9%

C/C(=C\CSc1ccccc1C(=O)O)CCCC(C)CCCC(C)CCCC(C)C (configuration not stated)
inactive: [1] 37.3% | [2] 80.6% | [3] 71.8% | [4] 55.1% | [5] 50.4% | [6] 34.4% | [7] 18.3% | [8] 46.4% | [9] 60.3%

O=C(Nc1nc2ccccc2s1)c1ccc(Br)cc1
inactive: [1] 44.1% | [2] 90.3% | [3] 88.8% | [4] 95% | [5] 41.6% | [6] 86.2% | [7] 78.3% | [8] 72.4% | [9] 37.9%

CCOc1ccc2ncc(C#Cc3cncc(C(=O)Nc4ccc(CN5CCN(C)CC5)c(C(F)(F)F)c4)c3)n2n1
active: [2] -60.9% | [3] -74.2% | [4] -62.1% | [5] -63.7% | [6] -48% | [7] -89.3% | [8] -91.1% | [9] -76.1%
inactive: [1] 71.9%

Cc1cccc2cc(-c3cc(-c4ccccc4)nc(=O)[nH]3)c(Cl)nc12
inactive: [1] 76.7% | [2] 84.4% | [3] 99.8% | [4] 87.7% | [5] 29.3% | [6] 63.4% | [7] 102% | [8] 73.5% | [9] 83.6%

O=C(CSc1nnc(-c2c[nH]c3ccccc23)n1-c1ccccc1)Nc1ccc(C(=O)/C=C/c2ccc(Br)cc2)cc1
active: [6] -32.4%
inactive: [1] 57.9% | [2] 87.4% | [3] 85.8% | [4] 97.6% | [5] 25.3% | [7] 94.4% | [8] 72% | [9] 71.1%

CCCCCCCCCCCCCCCCCCCC(=O)NCCc1c[nH]c2ccc(O)cc12
inactive: [1] 103% | [2] 32.3% | [3] 112% | [4] 112% | [5] 84.9% | [6] 83.3% | [7] 114% | [8] 88.5%

N#Cc1ccc(-c2nn(-c3ccc(C(=O)O)cc3)cc2CNc2ccc(Oc3ccccc3)cc2)cc1
active: [2] -5.49%
inactive: [1] 22.6% | [3] 63.6% | [4] 59.3% | [5] 59.8% | [6] 16.7% | [7] 11.5% | [8] 16.3% | [9] 103%

Nc1nc(-c2ccccc2)cs1
inactive: [1] 16.3% | [2] 31.1% | [3] 67.9% | [4] 70.5% | [5] 39.7% | [6] 50.7% | [7] 74.6% | [8] 43.1% | [9] 55.1% and 115%

Cc1ccc(C(C)C)cc1NC(=O)c1ccccc1N(C)C
inactive: [1] 57.1% | [2] 102% | [3] 95% | [4] 106% | [5] 82.8% | [6] 68.3% | [7] 96.7% | [8] 86.7% | [9] 71.9%

O=C(N/C(=C1/OCCN1Cc1ccccc1)[P+](c1ccccc1)(c1ccccc1)c1ccccc1)c1ccccc1
inactive: [1] 11.2% | [3] 18.5% | [4] 12.5%
active: [2] -16.4% | [5] 1.56% | [6] 2.1% | [7] -10.8% | [8] -1.17% | [9] -30%

COc1cccc(-c2nn(-c3ccccc3)cc2-c2ccnc(NCCCNC(=O)Nc3ccc(F)cc3)c2)c1
active: [1] 4.77% | [2] -20.6% | [3] -59% | [5] -15.5% | [6] 6.26% | [7] -25.1% | [8] 5.44% | [9] -54.7%
inactive: [4] 14.5%

Cc1ccc(CNC(=O)Cc2ccc3c(c2)CN(C2CCC(=O)NC2=O)C3=O)cc1 (configuration not stated)
inactive: [3] 13.7% | [5] 15.1% | [6] 65.2%
active: [1] -4% | [2] -46.4% | [4] 4.15% | [7] -23.5% | [8] 1.17% | [9] -50.8%

Nc1nc(Nc2ccc(Cl)cc2)nn1Cc1cccc(Br)c1
inactive: [1] 19.3% | [2] 34.2% | [3] 36.7% | [4] 61.9% | [5] 18.2% | [6] 35.2% | [8] 16.7% | [9] 28.1%
active: [7] 5.71%

Brc1ccc(/C=C/c2n(Cc3ccc4ccccc4c3)c3ccccc3[n+]2Cc2ccc3ccccc3c2)cc1
active: [1] -58.1% | [2] -56.6% | [3] -94% | [4] -73.9% | [5] -65.7% | [6] -86.5% | [7] -98% | [8] -40.7%

CCNCCCn1c2c(c3cc(OC)c(OC)cc3c1=O)C(=O)c1cc3c(nc1-2)OCO3
active: [3] -83.1% | [5] -88.9% | [6] -70.2% | [9] -36.2%
inactive: [1] 31.6% | [2] 36.2% | [4] 38.7% | [7] 20% | [8] 33.7%

COc1ccc(C(=O)/C=C/c2ccc(Cl)c(C(F)(F)F)c2)cc1S(N)(=O)=O
active: [1] -82.6% | [2] -82.3% | [3] -96.4% | [4] -94.7% | [5] -93.6% | [6] -71.6% | [7] -88.3% | [8] -43.7%
